According to PubChem BioAssay (NCATS):
Results filed as inconclusive are left out. Active and inactive are the calls of the source. Unless noted, the call rests on the fitted dose curve; in most records, active means well fitted curve in the direction sought with a large enough effect; inconclusive means small, poorly fitted or top-dose-only effect, or another doubt; inactive means no such curve, though single readings can be large; an effect the other way counts as inactive or inconclusive.

Tests used:
[1] = Natriuretic polypeptide receptor (hNpr1) antagonism - Pilot counterscreen GloSensor control cell line (AID 1347045; calls by dose curve; further: potency means the concentration at half of the fitted maximal effect)
Procedure, shortened: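 HEK293 cells carrying the GloSensor cGMP sensor (GIP/pGS-40F) were loaded with 2% GloSensor reagent for 2 h, exposed to compounds for 30 min, and then stimulated with 50 uM sodium nitroprusside for 20 min at room temperature.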

[2] = target: Atrial natriuretic peptide receptor 1 (Homo sapiens) (UniProt P16066); assay: Natriuretic polypeptide receptor (hNpr1) antagonism - Pilot screen (AID 1347049; calls by dose curve;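 further: agonist-evoked cGMP luminescence read 20 min after hNppA addition; series mostly up to about 58 µM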)
Chain of Atrial natriuretic peptide receptor 1 (Homo sapiens) (P16066 whole entry, looked up): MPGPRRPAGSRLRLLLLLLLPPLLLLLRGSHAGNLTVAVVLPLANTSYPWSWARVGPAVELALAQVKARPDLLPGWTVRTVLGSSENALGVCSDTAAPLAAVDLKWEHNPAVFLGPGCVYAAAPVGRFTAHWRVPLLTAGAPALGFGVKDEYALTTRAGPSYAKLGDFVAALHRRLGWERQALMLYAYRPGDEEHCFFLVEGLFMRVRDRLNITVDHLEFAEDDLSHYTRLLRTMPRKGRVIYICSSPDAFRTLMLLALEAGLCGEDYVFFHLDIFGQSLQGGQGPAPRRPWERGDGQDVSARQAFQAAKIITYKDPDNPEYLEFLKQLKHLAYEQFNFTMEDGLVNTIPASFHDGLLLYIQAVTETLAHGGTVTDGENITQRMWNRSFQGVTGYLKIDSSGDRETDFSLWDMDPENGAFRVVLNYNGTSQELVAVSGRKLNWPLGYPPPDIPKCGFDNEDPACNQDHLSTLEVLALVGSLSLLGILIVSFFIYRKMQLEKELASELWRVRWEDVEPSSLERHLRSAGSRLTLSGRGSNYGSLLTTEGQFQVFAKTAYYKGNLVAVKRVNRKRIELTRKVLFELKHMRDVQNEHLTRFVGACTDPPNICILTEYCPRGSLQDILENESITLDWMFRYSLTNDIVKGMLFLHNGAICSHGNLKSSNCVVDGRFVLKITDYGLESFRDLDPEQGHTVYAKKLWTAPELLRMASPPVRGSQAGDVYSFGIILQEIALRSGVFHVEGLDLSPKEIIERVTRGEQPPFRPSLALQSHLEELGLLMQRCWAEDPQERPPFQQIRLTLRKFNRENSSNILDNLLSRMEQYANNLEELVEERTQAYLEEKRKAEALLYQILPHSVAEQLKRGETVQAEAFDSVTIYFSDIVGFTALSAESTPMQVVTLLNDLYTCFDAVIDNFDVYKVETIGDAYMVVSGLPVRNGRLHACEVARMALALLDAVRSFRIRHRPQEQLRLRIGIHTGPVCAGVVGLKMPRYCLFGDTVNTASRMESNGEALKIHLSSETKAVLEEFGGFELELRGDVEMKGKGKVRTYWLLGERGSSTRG
Procedure, shortened: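 HEK293 cells co-expressing hNpr1 and the GloSensor pGS-40F cGMP luciferase sensor were preloaded with 2% GloSensor reagent for 2 h. Compounds were added for 30 min at room temperature, then cells were stimulated with 0.1 nM hNppA for 20 min before luminescence readout.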

[3] = NS1 protein of Zika virus - qHTS assay to identify small molecule inhibitors in human HEK 293 cells (AID 1347053); further: series mostly up to about 46 µM; nearly all actives have a fitted effect of over 55% in size
Procedure, shortened: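 HEK 293; 20 h pre-culture, 37 C/5% CO2; cpd 1 h pre-infection; ZIKV MR766, MOI = 0.5, 24 h, 37 C; TR-FRET NS1 readout (two anti-NS1 Abs); norm. to no-virus vs infected.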

[4] = target: T1, Tyrosine-protein phosphatase non-receptor type substrate 1 (Homo sapiens) + Leukocyte surface antigen CD47 (Homo sapiens) (UniProt P78324+Q08722); assay: CD47-SIRPalpha protein protein interaction - LANCE assay qHTS validation (AID 1347057; active means well fitted curve in the direction sought with a large enough effect in the signal ratio, with a control signal flat, not every such curve was filed as active; the % refers to the signal ratio; further: series mostly up to about 38 µM)
T1 sequence (P78324 whole entry, looked up): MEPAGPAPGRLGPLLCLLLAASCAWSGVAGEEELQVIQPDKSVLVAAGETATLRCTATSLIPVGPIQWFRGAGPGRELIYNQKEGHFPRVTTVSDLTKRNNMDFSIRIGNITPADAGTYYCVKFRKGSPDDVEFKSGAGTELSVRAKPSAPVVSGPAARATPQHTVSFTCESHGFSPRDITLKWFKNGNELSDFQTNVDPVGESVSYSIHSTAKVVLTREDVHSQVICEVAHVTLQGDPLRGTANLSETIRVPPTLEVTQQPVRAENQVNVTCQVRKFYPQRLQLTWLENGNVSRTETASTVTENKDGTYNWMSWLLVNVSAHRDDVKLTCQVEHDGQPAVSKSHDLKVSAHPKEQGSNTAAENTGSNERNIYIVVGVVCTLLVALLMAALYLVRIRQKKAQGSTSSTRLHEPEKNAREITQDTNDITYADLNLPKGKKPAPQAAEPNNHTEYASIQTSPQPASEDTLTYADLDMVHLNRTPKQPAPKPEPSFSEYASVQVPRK
T1 sequence (Q08722 whole entry, looked up): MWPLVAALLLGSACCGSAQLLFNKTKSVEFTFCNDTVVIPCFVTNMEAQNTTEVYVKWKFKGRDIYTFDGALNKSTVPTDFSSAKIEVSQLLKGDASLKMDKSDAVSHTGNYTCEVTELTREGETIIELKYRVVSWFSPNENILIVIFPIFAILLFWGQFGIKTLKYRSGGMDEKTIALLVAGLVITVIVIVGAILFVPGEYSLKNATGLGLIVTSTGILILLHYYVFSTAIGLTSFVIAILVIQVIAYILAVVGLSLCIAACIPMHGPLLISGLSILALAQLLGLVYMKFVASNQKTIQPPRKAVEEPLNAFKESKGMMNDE
Procedure, shortened: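 First, His-tagged CD47 and Eu-labelled anti-His antibody met the compound for 30 min; next, site-specifically biotinylated SIRPalpha was added for 30 min; finally streptavidin-APC was added before reading the TR-FRET ratio.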

[5] = target: T1, Tyrosine-protein phosphatase non-receptor type substrate 1 (Homo sapiens) + Leukocyte surface antigen CD47 (Homo sapiens); assay: CD47-SIRPalpha protein protein interaction - HTRF assay qHTS validation (AID 1347058; active means well fitted curve in the direction sought with a large enough effect in the signal ratio, not every such curve was filed as active; the % refers to the signal ratio; further: series mostly up to about 38 µM)
Procedure, shortened: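 TR-FRET read (Ch1/Ch2 ratio) of soluble extracellular CD47 and Avi-biotinylated SIRPalpha domains in PBS pH 7.4 with 0.05% IGEPAL; 7-point compound titration. Sequential 30 min room-temperature steps; non-biotinylated SIRPalpha as control inhibitor.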

[6] = target: Parathyroid hormone/parathyroid hormone-related peptide receptor (Homo sapiens) (UniProt Q03431); assay: qHTS for PTHR1 Agonists: Optimization Screen against the NCGC LOPAC library (AID 1347079);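 further: GloSensor cAMP luminescence in HEK-293 GP2 cells expressing human PTHR1 with IBMX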
Chain of Parathyroid hormone/parathyroid hormone-related peptide receptor (Homo sapiens) (Q03431 whole entry, looked up): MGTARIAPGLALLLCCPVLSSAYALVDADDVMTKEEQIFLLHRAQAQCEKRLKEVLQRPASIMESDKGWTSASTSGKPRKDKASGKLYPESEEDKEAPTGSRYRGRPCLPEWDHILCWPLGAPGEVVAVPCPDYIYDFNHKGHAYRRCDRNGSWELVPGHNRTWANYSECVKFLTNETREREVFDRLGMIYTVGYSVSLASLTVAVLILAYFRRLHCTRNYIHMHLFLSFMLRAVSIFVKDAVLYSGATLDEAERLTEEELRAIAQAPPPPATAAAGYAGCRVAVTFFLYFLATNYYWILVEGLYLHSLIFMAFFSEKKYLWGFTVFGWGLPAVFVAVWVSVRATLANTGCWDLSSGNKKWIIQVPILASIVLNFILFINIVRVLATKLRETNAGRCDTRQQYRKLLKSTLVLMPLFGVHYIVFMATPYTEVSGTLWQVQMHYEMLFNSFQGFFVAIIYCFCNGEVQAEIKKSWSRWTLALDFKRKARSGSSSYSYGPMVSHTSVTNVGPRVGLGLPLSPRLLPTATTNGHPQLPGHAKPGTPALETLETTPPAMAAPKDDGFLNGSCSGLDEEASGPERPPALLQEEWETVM
Procedure, shortened: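 Compounds were tested across a qHTS titration. PTHR1-expressing GP2 cells report cAMP rises via GloSensor luminescence after 1 hr compound exposure at 37C with IBMX present.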

[7] = qHTS of pediatric cancer cell lines to identify multiple opportunities for drug repurposing: Primary screen for TC32 cells (AID 1347089); further: nearly all actives have a fitted effect of over 60% in size; further: potency means the concentration at half of the fitted maximal effect
Procedure, shortened: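 In the primary qHTS, MIPE compounds were tested at 11 concentrations (0.78 nM to 46 µM) and NPC compounds at 8 (0.59 nM to 46 µM) on TC32 cells for 48 h. CellTiter-Glo luminescence gave viability.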

[8] = qHTS of pediatric cancer cell lines to identify multiple opportunities for drug repurposing: Primary screen for DAOY cells (AID 1347090); further: nearly all actives have a fitted effect of over 55% in size; further: potency means the concentration at half of the fitted maximal effect
Procedure, shortened: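 Eight- or eleven-point concentration series, 48 h treatment at 37 degrees C in growth media; readout CellTiter-Glo luminescence. Potency and efficacy were taken from the concentration-response curves.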

[9] = target: T1, Tyrosine-protein phosphatase non-receptor type substrate 1 (Homo sapiens) + Leukocyte surface antigen CD47 (Homo sapiens); assay: CD47-SIRPalpha protein protein interaction - Alpha assay qHTS validation (AID 1347059);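 further: bead proximity luminescence from CD47 binding SIRPalpha after compound preincubation with SIRPalpha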; further: potency means the concentration at half of the fitted maximal effect
Procedure, shortened: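 Soluble extracellular domains: Avi-tag biotinylated SIRPalpha (25 nM) preincubated 30 min RT with compound, then 6His-CD47 (12.5 nM) 30 min; Ni-NTA acceptor and streptavidin donor beads (10 ug/mL) 30 min, AlphaScreen read. PBS pH 7.4, 0.05% IGEPAL.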

[10] = target: Atrial natriuretic peptide receptor 2 (Homo sapiens) (UniProt P20594); assay: Natriuretic polypeptide receptor (hNpr2) antagonism - Pilot subtype selectivity assay (AID 1347050; calls by dose curve)
Chain of Atrial natriuretic peptide receptor 2 (Homo sapiens) (P20594 whole entry, looked up): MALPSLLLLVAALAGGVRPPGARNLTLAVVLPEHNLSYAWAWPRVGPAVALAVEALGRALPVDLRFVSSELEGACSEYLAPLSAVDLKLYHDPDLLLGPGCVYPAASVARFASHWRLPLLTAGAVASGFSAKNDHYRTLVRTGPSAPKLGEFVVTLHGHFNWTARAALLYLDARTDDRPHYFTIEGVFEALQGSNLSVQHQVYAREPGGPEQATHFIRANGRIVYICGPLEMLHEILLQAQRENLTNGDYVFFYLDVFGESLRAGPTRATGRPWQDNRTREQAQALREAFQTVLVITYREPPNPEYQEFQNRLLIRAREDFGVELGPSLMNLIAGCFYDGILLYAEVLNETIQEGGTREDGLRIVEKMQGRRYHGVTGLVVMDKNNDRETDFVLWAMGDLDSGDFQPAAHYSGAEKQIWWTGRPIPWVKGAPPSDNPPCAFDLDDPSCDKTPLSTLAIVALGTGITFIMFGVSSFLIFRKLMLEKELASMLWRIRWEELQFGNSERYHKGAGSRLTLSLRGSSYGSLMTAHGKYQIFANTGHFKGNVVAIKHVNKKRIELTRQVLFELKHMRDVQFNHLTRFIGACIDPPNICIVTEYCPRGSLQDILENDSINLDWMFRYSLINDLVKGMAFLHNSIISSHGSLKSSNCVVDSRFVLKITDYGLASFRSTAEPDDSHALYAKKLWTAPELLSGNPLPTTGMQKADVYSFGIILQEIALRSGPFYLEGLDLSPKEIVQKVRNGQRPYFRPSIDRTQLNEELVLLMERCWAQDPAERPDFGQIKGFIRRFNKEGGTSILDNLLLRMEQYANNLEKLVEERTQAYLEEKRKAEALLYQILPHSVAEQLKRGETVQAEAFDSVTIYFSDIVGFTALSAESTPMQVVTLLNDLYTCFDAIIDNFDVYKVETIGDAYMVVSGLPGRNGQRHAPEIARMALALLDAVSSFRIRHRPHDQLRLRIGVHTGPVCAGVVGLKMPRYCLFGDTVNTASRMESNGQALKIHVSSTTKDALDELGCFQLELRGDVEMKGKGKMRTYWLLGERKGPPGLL
Procedure, shortened: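 cGMP-sensor HEK293/hNpr2 cells; 2% GloSensor reagent 2 h RT; compounds 30 min; baseline luminescence read; 1 nM hNppC agonist 20 min RT; final luminescence read by CCD camera. Antagonism = reduced post-agonist signal.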

Measured: Potency

O=C(O)CN(CCN(CC(=O)O)CC(=O)O)CCN(CC(=O)O)CC(=O)O
not listed: [9] | [10]
inactive: all other assays above

NC(N)=N/N=C/c1c(Cl)cccc1Cl
not listed: [7] | [10]
inactive: all other assays above

CC(=O)Oc1cc(C(C)C)c(OCCN(C)C)cc1C
inactive: [2] | [3] | [6] | [7] | [8]

COCCCC/C(=N\OCCN)c1ccc(C(F)(F)F)cc1
not listed: [1]
inactive: all other assays above

CCNC(=O)N1CCN(CCCC(c2ccc(F)cc2)c2ccc(F)cc2)CC1
active: [1] 11.7 µM
not listed: [2] | [8] | [10]
inactive: all other assays above

CN(C)C(=O)Oc1cccc([N+](C)(C)C)c1
not listed: [1] | [7]
inactive: all other assays above

c1cc(CN2CCCCC2)cc(OCCCNc2nc3ccccc3s2)c1
not listed: [1] | [7]
inactive: all other assays above

CC1=C(C)C(=O)C(CCCCC#CCCCC#CCO)=C(C)C1=O
inactive: [2] | [3] | [4] | [9] | [6] | [8]

OC(CCN1CCCCC1)(c1ccccc1)C1CCCCC1 (stereo not drawn)
inactive: [2] | [3] | [6] | [7] | [8]

CN1CCN(C2=Nc3ccccc3Oc3ccc(Cl)cc32)CC1
not listed: [2] | [7] | [10]
inactive: all other assays above

Cc1ccc(=O)n(-c2ccccc2)c1
not listed: [7] | [10]
inactive: all other assays above

CC1=NS(=O)(=O)c2cc(Cl)ccc2N1
not listed: [5] | [10]
inactive: all other assays above

O=C(CCCN1CCC(O)(c2cccc(C(F)(F)F)c2)CC1)c1ccc(F)cc1
not listed: [1]
inactive: all other assays above

CC(C)(C)c1ccc(C(=O)CCCN2CCC(OC(c3ccccc3)c3ccccc3)CC2)cc1
not listed: [1] | [5] | [8]
inactive: all other assays above

C[C@]12C=CC(=O)C=C1CC[C@H]1[C@@H]3C[C@@H](O)[C@](O)(C(=O)CO)[C@@]3(C)C[C@H](O)[C@@]12F
inactive: [2] | [10] | [3] | [6] | [7] | [8]

CCOC(=O)C1=C(C)NC(C)=C(C(=O)OC)C1c1cccc([N+](=O)[O-])c1 (stereo not drawn)
not listed: [2] | [5]
inactive: all other assays above

COC(=O)C1=C(C)NC(C)=C(C(=O)OCCN(C)Cc2ccccc2)C1c1cccc([N+](=O)[O-])c1 (stereo not drawn)
active: [1] 16.5 µM
inactive: [3] | [4] | [6] | [7]

CN(C)CCCN1c2ccccc2Sc2ccc(C(F)(F)F)cc21
inactive: [2] | [3] | [6] | [8]

Brc1c(NC2=NCCN2)ccc2nccnc12
not listed: [5] | [10]
inactive: all other assays above

CCCCOCCOCCOCc1cc2c(cc1CCC)OCO2
inactive: [3] | [7] | [8]

COc1ccc(CN(CCN(C)C)c2ccccn2)cc1
not listed: [2] | [7]
inactive: all other assays above

C[C@]12CCC(=O)C=C1CC[C@@H]1[C@@H]2C(=O)C[C@@]2(C)[C@H]1CC[C@]2(O)C(=O)CO
not listed: [1] | [2]
inactive: all other assays above

CC(=O)[C@]1(O)Cc2c(O)c3c(c(O)c2[C@@H](O[C@H]2C[C@H](N)[C@H](O)[C@H](C)O2)C1)C(=O)c1ccccc1C3=O
active: [9] 16.5 µM | [7] 0.47 µM | [8] 2.11 µM
inactive: [2] | [3] | [6]

O=C1NCN(c2ccccc2)C12CCN(CCCC(c1ccc(F)cc1)c1ccc(F)cc1)CC2
inactive: [2] | [3] | [6]

C[C@@H](O)[C@H]1C(=O)N2C(C(=O)O)=C(SCCN=CN)C[C@H]12
not listed: [7] | [10]
inactive: all other assays above

NC(=O)N1c2ccccc2C=Cc2ccccc21
not listed: [1]
inactive: all other assays above

O=C1CC2(CCCC2)CC(=O)N1CCCCN1CCN(c2ncccn2)CC1
not listed: [7] | [10]
inactive: all other assays above

CCO/C([O-])=N/c1c[n+](N2CCOCC2)no1
not listed: [5] | [10]
inactive: all other assays above

CO[C@@]1(NC(=O)CSCC#N)C(=O)N2C(C(=O)O)=C(CSc3nnnn3C)CS[C@@H]21
not listed: [7] | [10]
inactive: all other assays above

Cc1nc2sccn2c(=O)c1CCN1CCC(=C(c2ccc(F)cc2)c2ccc(F)cc2)CC1
not listed: [1] | [7]
inactive: all other assays above

NC(=Nc1ccccc1)Nc1ccccc1
inactive: [3] | [7] | [8]

OCCN1CCN(CC/C=C2/c3ccccc3Sc3ccc(C(F)(F)F)cc32)CC1
not listed: [1] | [3] | [7]
inactive: all other assays above

COC(=O)[C@H]1[C@H]2C[C@@H]3c4[nH]c5cc(OC)ccc5c4CCN3C[C@H]2C[C@@H](OC(=O)c2cc(OC)c(OC)c(OC)c2)[C@@H]1OC
inactive: [1] | [2] | [3] | [4] | [6] | [7]

CNCCCN1c2ccccc2CCc2ccccc21
not listed: [7] | [10]
inactive: all other assays above

CCCN(CCC)C(=O)C(CCC(=O)O)NC(=O)c1ccccc1 (stereo not drawn)
not listed: [7] | [10]
inactive: all other assays above
